# Sampled rows, rich in hits. Any-hit rate of the full collection: about 2.5%.
# Cruzain inh Det – inhibitors of Trypanosoma cruzi cruzain with detergent; P25779; purified cruzain, Z-FR-AMC fluorescence, 0.01% Triton; Potency, µM, for the others: max response, negative = inhibition, usual class: inhibitors; actives 0.43% (n = 200,000); AID 1478;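 further: plate controls were neutral wells for no effect and buffer without enzyme for full effect; nearly all actives have a fitted effect of over 40% in size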
# Target sequence (P25779 123-467 limits assumed): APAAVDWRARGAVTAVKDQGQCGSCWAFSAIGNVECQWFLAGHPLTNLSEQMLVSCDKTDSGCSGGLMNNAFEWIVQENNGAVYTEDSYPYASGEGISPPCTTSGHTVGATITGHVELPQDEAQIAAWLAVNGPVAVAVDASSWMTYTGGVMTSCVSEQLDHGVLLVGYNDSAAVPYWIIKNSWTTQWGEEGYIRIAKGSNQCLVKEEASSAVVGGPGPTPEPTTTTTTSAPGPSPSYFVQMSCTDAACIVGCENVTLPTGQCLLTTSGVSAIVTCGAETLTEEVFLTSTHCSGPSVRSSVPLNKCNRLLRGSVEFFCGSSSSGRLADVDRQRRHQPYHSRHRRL
#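 Enzyme 1.5 nM, Z-FR-AMC 2 uM, NaOAc 100 mM pH 5.5, DTT 5 mM, Triton X-100 0.01%; 15 min RT compound preincubation; kinetic ex360/em450, 60 s delta.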
# Cruzain noTriton – blocks cruzain activity in detergent-free assay; purified cruzain, Z-FR-AMC fluorescence, no detergent; P25779; AID 1476; actives 2.3% (n = 200,000); Potency, µM, inactives show max response, negative = inhibition, actives largely listed as inhibitors;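 further: plate controls were enzyme without inhibitor for no effect and buffer without enzyme for full effect; nearly all actives have a fitted effect of over 40% in size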
#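 Detergent-free condition (0.00005% Triton X-100) in acetate buffer pH 5.5 with DTT. 1.5 nM enzyme and compound were pre-mixed 15 min, then 2 uM Z-FR-AMC substrate added; reaction progress from fluorescence change between first and third reads (60 s).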
# The depositor's hits bear a star; ? = inconclusive. The call rests on the fitted dose curve; in most records, active means well fitted curve in the direction sought with a large enough effect; inconclusive means small, poorly fitted or top-dose-only effect, or another doubt; inactive means no such curve, though single readings can be large; an effect the other way counts as inactive or inconclusive. Potency means the concentration at half of the fitted maximal effect.
SMILES,Cruzain inh Det,Cruzain noTriton
COCC(=O)Nc1nnc(Cc2ccc(OC)cc2)s1,2%,-3%
Cc1nn(CC(=O)NCc2ccc(OC(C)C)cc2)c(=O)c2c(C)n(-c3ccc(Cl)cc3)nc12,2%,-3%
O=C(COC(=O)/C=C/c1ccc(Cl)cc1Cl)Nc1cc(C(F)(F)F)ccc1N1CCOCC1,-3%,13µM*
COC(=O)C1=C(C)Nc2nc(SCc3ccccc3)[nH]c(=O)c2C1c1cccs1 (stereo unspecified),-1%,25µM*
CC(C)OC(=O)c1c(NC(=O)c2cnn3c2NC(c2ccccc2)CC3C(F)(F)F)sc2c1CCCC2 (stereo unspecified),3%,?
COc1cccc(CN2C(=O)C3(SCC(=O)N3c3ccc(C(C)C)cc3)c3ccccc32)c1 (stereo unspecified),-6%,?
Cc1nn(-c2ccccc2)c2c1C(c1ccc([N+](=O)[O-])cc1)N1C(=N2)C(=O)Nc2ccccc21 (stereo unspecified),-10%,-9%
CCOC(=O)c1sc2nc(SCC(=O)NCc3ccco3)n(Cc3ccccc3)c(=O)c2c1C,2%,7.9µM*
O=C(CCc1ccccc1)N1CCc2c([nH]c3ccccc23)C1c1ccc(Cl)cc1 (stereo unspecified),2%,?
Cc1ccc2cccc(NC(=O)c3ccc(-c4cccc([N+](=O)[O-])c4)o3)c2n1,-2%,-10%
C#CCn1cc(/C=N/NC(=O)c2cc3ccccc3o2)c2ccccc21,-11%,-17%
Cc1oc2ncn(CC(C)C)c(=O)c2c1C(=O)NCCCN1CCC(C)CC1,0%,7%
CCCCCOc1ccc(/C=C/C(=O)Nc2sc3c(c2C(=O)OCC)CCC3)cc1OC,-2%,2%
COc1cc(/C=C(\C#N)c2nc3ccccc3[nH]2)c([N+](=O)[O-])cc1OCc1ccccc1,-5%,32µM*
Cc1ccc(CNC(=O)C(=O)Nc2c3c(nn2-c2ccc(F)cc2)CSC3)cc1,-1%,13µM*
Cn1c(=O)[nH]c2cc(-c3noc(-c4ccc(Br)cc4)n3)ccc21,-1%,-4%
CCC(C)NC(=O)c1sc2nc(C)c(C(=O)Nc3ccc(C)cc3C)c(-c3ccc(NC(C)=O)cc3)c2c1N (stereo unspecified),-5%,?
COC(=O)CN(C#N)c1nc(C)cc(C)n1,-2%,-2%
C=CCn1c(SCc2cc(C(C)=O)ccc2OCC)nc2ccccc2c1=O,14µM*,?
CCc1ccc(NS(=O)(=O)c2ccc3[nH]cc(C(=O)NCCCOC(C)C)c(=O)c3c2)cc1,-4%,20µM*
N#C/C(=C\c1ccc(Cl)cc1)c1nc2ccccc2[nH]1,-5%,2%
COc1ccccc1CNC(=O)c1cnc(N2CCCC2)nc1C,0%,-4%
COC(=O)c1cc(-c2ccc(Br)cc2)on1,1%,-14%
CCC(C(=O)N1CCN(c2ccccc2)CC1)n1c(C)c2cnn(-c3ccccc3)c(=O)c2c1C (stereo unspecified),-7%,?
COc1ccccc1CNC(=O)CN1N=C(c2ccccc2)CCC1=O,0%,0%
SMILES,Cruzain inh Det,Cruzain noTriton
COc1ccc([N+](=O)[O-])cc1NC(=O)CC(c1ccccc1)c1ccccc1,-3%,25µM*
N#Cc1ccc(-c2ccccc2)nc1SCC(=O)c1cc2ccccc2oc1=O,-5%,20µM*
CCCCCCCCOC(=O)C(NC(=O)CCC(=O)Nc1ccc(S(N)(=O)=O)cc1)C(O)c1ccccc1 (stereo unspecified),3%,7.9µM*
O=C(Nc1ccccc1)N(CCc1nc2ccccc2[nH]1)C1CCCC1,0%,-6%
O=C(Nc1nc2ccc3ccccc3c2s1)c1ccc(N2CCCCC2)c([N+](=O)[O-])c1,-5%,6.3µM*
CC1=C(C(=O)Nc2ccc(C)cc2C)C(c2ccccc2F)n2nc(SCC(=O)c3ccc(C)cc3)nc2N1 (stereo unspecified),6%,-6%
O=C(Nc1ccccc1NC(=O)c1ccco1)c1ccco1,0%,6%
Cc1ccc(CNC(=O)CCc2nnc3n(C)c(=O)c4sccc4n23)cc1,-1%,0%
Cc1ccc(Cn2cc(CCC(=O)NCc3ccccc3F)c3ccccc32)cc1,-6%,-16%
O=Cc1c2[nH]c3ccccc3c2cc2[nH]c3ccccc3c12,1%,25µM*
CCOC(=O)c1sc(NC(=O)CSc2nnnn2-c2ccccc2)c(C(=O)OCC)c1C,-3%,-17%
CCn1nc(C)c2c(-c3ccccc3)cc(=O)n(C(C)C(=O)Nc3cccc(F)c3)c21 (stereo unspecified),-6%,-11%
CC1=CN2C(=N)/C(=C/c3cn(CCCOc4ccccc4C)c4ccccc34)C(=O)N=C2S1,1%,3.2µM*
Nc1cccc(C(=O)OCC(=O)c2ccccc2)c1,-2%,-3%
O=C(COC(=O)CNC(=O)c1ccc(Cl)cc1)Nc1ccc(Cl)cc1C(F)(F)F,8.9µM*,6.3µM*
CC(=O)Nc1ccc(S(=O)(=O)Nc2cccc(-c3ccc(N4CCC(C)CC4)nn3)c2)cc1,-3%,11%
COc1cc(NC(=O)COC(=O)CNC(=O)c2ccc(Cl)cc2)c(C)cc1[N+](=O)[O-],13µM*,10µM*
COc1ccc(-n2c(C(C)n3nc(C)c([N+](=O)[O-])c3C)n[nH]c2=S)cc1 (stereo unspecified),-2%,-3%
O=C(NC1CCCCC1)c1cc(-c2ccco2)on1,0%,0%
COc1ccccc1NC(=O)C1=C(C)NC(SCC(=O)c2ccc(C)cc2)=C(C#N)C1c1ccco1 (stereo unspecified),-10%,13µM*
CCOC(=O)c1cc2c(=O)n3ccccc3nc2n(CCCOC)c1=NC(=O)c1c(-c2ccccc2Cl)noc1C,1%,-4%
COc1ccc(CCNC(=O)Cn2nnc(-c3ccc(Cl)cc3)n2)cc1OC,6%,-2%
O=C(Cc1nnc(NC(=O)Nc2ccccc2)s1)NCc1ccccc1,-2%,-75%
COC(=O)Cc1c(C)c2cc3c(c(C)c2oc1=O)OCN(CCc1ccc(F)cc1)C3,-6%,19%
O=C(CN1CCN(c2nc(-c3ccc(F)cc3)cs2)CC1)Nc1ccc2c(c1)OCO2,-5%,25µM*
SMILES,Cruzain inh Det,Cruzain noTriton
CSc1nnc(-c2ccco2)c(-c2ccco2)n1,14µM*,13µM*
COc1ccc(N2CCN(S(=O)(=O)c3ccc(Cl)c(C(F)(F)F)c3)CC2)cc1,4%,16µM*
COc1ccc(NS(=O)(=O)c2ccc(N/N=C/c3ccc(N4CCOCC4)cc3)c([N+](=O)[O-])c2)cc1,-5%,25µM*
Cc1cc(C)cc(NC(=O)/C(C#N)=C/c2cn(CC(=O)NCc3ccco3)c3ccccc23)c1,-2%,16µM*
COc1ccccc1OCCCSc1nc(-c2ccc(C(C)(C)C)cc2)nc2cc(=O)[nH]n12,-21%,-19%
COCCCNC(=O)c1oc2c(c1C)-c1nn(Cc3ccccc3Cl)cc1CC2,-3%,-15%
CCOC(=O)c1[nH]c2ccccc2c1NC(=O)c1cc(OC)cc(OC)c1,-12%,-1%
O=C(COC(=O)c1ccc(Sc2ccccc2)c([N+](=O)[O-])c1)NC1CCCc2ccccc21 (stereo unspecified),2%,13µM*
O=C(CSc1nnc2scc(-c3ccccc3)n12)N1CCN(Cc2ccccc2)CC1,-5%,-9%
COC(=O)c1cc(NC(=O)c2ccc3c(c2)N(Cc2cccc(Cl)c2)C(=O)c2ccccc2S3=O)cc(C(=O)OC)c1 (stereo unspecified),0%,-2%

# Assay outcomes: PubChem, National Center for Advancing Translational Sciences (NCATS)
